Measured values as given in ChEMBL document CHEMBL3988442, “University of Dundee, Small-Polar-MMV Screening Library” (2021).
The campaign covered roughly 48,000 compounds. About 13,000 (27%) showed an effect of 50% or more. This is one part of the list.

Each compound was assayed on Wolbachia pipientis (assay: Anti-Wolbachia Cell-Based Screen). Details: 5 µM.
Format: functional
Design: scale not given: in the data most compounds retested in dose-response had high values

Going from `CC(NC1(CNC(=O)CC(C)(C)C)CCOCC1)c1ccccc1` (stereo not given) to `CC(C)[C@H]1CN(Cc2ccncc2)C[C@@H]1NC(=O)C1(C#N)CCOCC1`, the “Percent Effect” value rises from 7.994% to 101.3%.

First: O=C(NCCc1cccnc1)N1CCCC1c1ccsc1 (stereo not given)
Second: O=C(Nc1nccs1)NC1CCN(Cc2ccccc2)C1 (stereo not given)
The “Percent Effect” value of the first is higher: 4.878% for the first, -7.508% for the second.

Compared with `NC(=O)CCn1nnc(-c2cc3ccccc3o2)n1`, `NC(=O)N1CC(OCc2cccc3ccccc23)C1` is lower in “Percent Effect” value: 8.655% for the first, -8.487% for the second.

Going from `COc1cccc(CN(C)C(=O)CN2CCN(c3nccs3)CC2)c1` to `NC(=O)C1CCN(CC(=O)N(Cc2ccccc2)Cc2nccs2)CC1`, the “Percent Effect” value rises from 7.332% to 113.3%.

Compared with `O=C(CN1CCOC1=O)N(Cc1ccccc1)Cc1nccs1`, `CN(Cc1csc(-c2cccs2)n1)C(=O)CN1CCOC1=O` is lower in “Percent Effect” value: 101.3% for the first, 19.54% for the second.

First: COc1ccc(CN(CC2CCCO2)C(=O)CN2CCOC2=O)cc1 (stereo not given)
Second: O=C(CN1CC(c2nc(-c3ccco3)no2)C1)NCC1CCCO1.O=C(O)C(=O)O (stereo not given)
The “Percent Effect” value of the first is higher: 10.27% for the first, 8.836% for the second.

Compared with `CN(Cc1cccnc1)c1nccc(N2CCN[C@H]3CS(=O)(=O)C[C@H]32)n1`, `O=C(NCc1cccnc1)C1=NOC2(CCN(S(=O)(=O)C3CC3)C2)C1` (stereo not given) is lower in “Percent Effect” value: -2.359% for the first, -5.335% for the second.

Compared with `COc1cccc(-c2cc(NCC(=O)O)nc3[nH]ccc23)n1`, `O=C(O)CNc1cc(-c2nccnc2N2CCCC2)c2cc[nH]c2n1` is higher in “Percent Effect” value: -3.915% for the first, 94.3% for the second.

First: Nc1cc(-c2cc(O)cc(C(=O)O)c2)c2cc[nH]c2n1
Second: Nc1cc(-c2ccc(C(=O)O)cc2O)c2cc[nH]c2n1
The “Percent Effect” value of the first is lower: -2.921% for the first, 1.335% for the second.

First: OCCNc1cc(-c2nccnc2N2CCCC2)c2cc[nH]c2n1
Second: Nc1cc(-c2nccnc2N2CCCC2)c2cc[nH]c2n1
The “Percent Effect” value of the first is higher: 104.7% for the first, 67.22% for the second.

First: CN(C)CCNc1cc(-c2ncccc2C(F)(F)F)c2cc[nH]c2n1
Second: CN(C)CCNc1cc(-c2ncccc2O)c2cc[nH]c2n1
The “Percent Effect” value of the first is lower: -6.362% for the first, 15.75% for the second.

First: Nc1cc(-c2cc(C(=O)O)ccc2Cl)c2cc[nH]c2n1
Second: CN(Cc1cc[nH]n1)C(=O)c1cccc(CCC(C)(C)O)c1
The “Percent Effect” value of the first is higher: 2.257% for the first, -7.029% for the second.

First: Cc1noc(C2CN(CC(=O)NCC3CCCO3)C2)n1 (stereo not given)
Second: Cc1cc(C)c2cc(CNCC3CCCO3)c3nn(C)c(=O)n3c2c1 (stereo not given)
The “Percent Effect” value of the first is higher: 9.756% for the first, -6.505% for the second.

Going from `CN(C)C(=O)c1ccc2c(c1)N(C)C(CC(=O)NC(CO)CO)CO2` (stereo not given) to `CC(C)N(C)CC(=O)NCC(Cc1ccc(F)cc1)C(N)=O` (stereo not given), the “Percent Effect” value rises from 0.9161% to 103.5%.

Compared with `Cc1cc(C)c2cc(CNC3CCCCC3)c3nn(C)c(=O)n3c2c1`, `Cc1cc(C)c2cc(CNC(C)C)c3nn(C)c(=O)n3c2c1` is higher in “Percent Effect” value: 108.3% for the first, 117% for the second.

Compared with `CCCn1cnnc1CNC1CCCC1`, `CC(C)NCC1(O)CCCN(CCC2CCCCC2)C1=O` (stereo not given) is lower in “Percent Effect” value: -7.935% for the first, -46.74% for the second.

Compared with `CCn1cc(CN(C)C(=O)c2cccc(CCC(C)(C)O)c2)cn1`, `CN(CC(O)CO)C(=O)c1coc(COc2cccc(F)c2)n1` (stereo not given) is lower in “Percent Effect” value: -2.58% for the first, -18.15% for the second.

Going from `COCc1ccc(C(=O)N2CCN(CC=C(C)C)[C@@H]3CS(=O)(=O)C[C@@H]32)o1` to `O=C(c1ccco1)N1CC[C@@H]2[C@H]1CCC(=O)N2c1ccccc1`, the “Percent Effect” value rises from -1.241% to 9.276%.

Compared with `O=C(O)Cn1nc(C2CC2)c2c(-c3cccs3)ccnc21`, `O=C(O)Cn1nc(C2CC2)c2c(-c3ccco3)ccnc21` is lower in “Percent Effect” value: 125.7% for the first, 121.5% for the second.

Compared with `O=c1[nH]c(NC2CCCC2)nc2nccc(-c3ccco3)c12`, `O=c1[nH]c(NC2CCCC2)nc2nccc(-c3cccs3)c12` is lower in “Percent Effect” value: 15.07% for the first, -0.1995% for the second.

Compared with `O=C(Cn1cnc(-c2cccs2)cc1=O)Nc1cccnc1`, `Cn1cc(NC(=O)NCc2ccsc2)ccc1=O` is lower in “Percent Effect” value: 14.09% for the first, -5.862% for the second.

Going from `N#Cc1ccc(N2CCCC(CO)(CCOc3ccccc3)C2)nc1` (stereo not given) to `Cl.Clc1cccc(N[C@H]2CCCN[C@H]2Cc2ccccc2)c1`, the “Percent Effect” value rises from -8.429% to 152.2%.

First: CCOc1ccc(CC(CNC(=O)c2ccc(C)o2)C(N)=O)cc1 (stereo not given)
Second: CCOc1ccc(CC(CNC(=O)c2occc2C)C(N)=O)cc1 (stereo not given)
The “Percent Effect” value of the first is lower: -14.58% for the first, -2.596% for the second.

Going from `NC(=O)CS(=O)(=O)Cc1ccc(F)cc1` to `CC(C)S(=O)(=O)CC(=O)NCC(Cc1ccc(F)cc1)C(N)=O` (stereo not given), the “Percent Effect” value rises from 3.461% to 124.5%.

Going from `CC(C)NC(=O)NCC(Cc1ccc(F)cc1)C(N)=O` (stereo not given) to `Cc1ccoc1C(=O)NCC(Cc1ccc(F)cc1)C(N)=O` (stereo not given), the “Percent Effect” value falls from 96.65% to 7.737%.

Going from `CC(C)c1nnc(NC(=O)Cc2ccc(F)cc2)[nH]1` to `COC(=O)C(CNC(=O)Nc1nncs1)Cc1ccc(F)cc1` (stereo not given), the “Percent Effect” value rises from -66.88% to 5.054%.

Compared with `Cc1cc(C)c2nc(CNC3CCCNC3=O)cc(O)c2c1` (stereo not given), `Cc1cc2c(cc1C)C(NCc1nnc3n1CCCCC3)CCCO2` (stereo not given) is higher in “Percent Effect” value: -9.599% for the first, 3.518% for the second.

First: Cn1cc(CN2CCCn3cnc(COCc4ccco4)c3C2)cn1
Second: Cn1nc(C(=O)N2CCOCC2)c2c1CN(CC1CCC1)C2
The “Percent Effect” value of the first is lower: -8.432% for the first, 98% for the second.

First: CSCC[C@@H](CO)n1ccnc1-c1nccn1C
Second: COC(C)(C)C(=O)N[C@H]1CN(c2nccnc2N(C)C)C[C@@H]1C(C)C
The “Percent Effect” value of the first is lower: -1.218% for the first, 9.529% for the second.

Going from `CC(C)(C)c1noc(CCCC(=O)N2CCNC(=O)CC2)n1` to `O=C1CCN(C(=O)CCc2cc(Br)cs2)CCN1`, the “Percent Effect” value rises from -18.62% to -5.326%.

Going from `O=C1CCN(C(=O)NCCCc2ccc(Cl)cc2Cl)CCN1` to `O=C1CCN(C(=O)CCc2ccc(Cl)cc2Cl)CCN1`, the “Percent Effect” value falls from 108.4% to 106.4%.

Compared with `O=C1CCN(C(=O)NCCc2c[nH]c3ccc(Cl)cc23)CCN1`, `CC(CNC(=O)N1CCNC(=O)CC1)Cc1cccs1` (stereo not given) is lower in “Percent Effect” value: 98.23% for the first, 17.79% for the second.

Going from `O=C(NCCOc1ccc(Cl)cc1)N1CCS(=O)(=O)CC1` to `CC(=O)N1CCCN(C(=O)NCCc2cc(Cl)cc(Cl)c2)CC1`, the “Percent Effect” value falls from 9.107% to 8.517%.

Going from `O=C1CCN(C(=O)C2(c3ccc(Br)cc3)CC2)CCN1` to `O=C(c1cc2c([nH]c1=O)CCC2)N1CCCCC1c1cccc(F)c1` (stereo not given), the “Percent Effect” value falls from 3.303% to -12.81%.

Going from `Cc1noc(C)c1CN(C)C(=O)c1ccc2c(c1O)OC(C)(C)C2` to `Cc1nc(C)c(C(=O)N2CCc3ccc(F)cc3C2C)o1` (stereo not given), the “Percent Effect” value rises from -18.28% to 2.437%.

Compared with `Cc1ccn2ncc(C(=O)N3CCCC(n4nc(C)nc4C)C3)c2n1` (stereo not given), `Cc1nc(C)c(C(=O)N2CCc3cc(F)ccc3C2C)o1` (stereo not given) is lower in “Percent Effect” value: 0.3182% for the first, -9.87% for the second.

Going from `Cl.O=C(Nc1ccccc1F)C1=NOC2(CCNCC2)C1` to `O=C(Nc1ccccc1)C1=NOC2(CCCN(C(=O)C3CCCC3)C2)C1` (stereo not given), the “Percent Effect” value rises from 2.616% to 104.4%.

Going from `O=C(NCc1cccnc1)C1=NOC2(CCN(C3CCOCC3)C2)C1` (stereo not given) to `O=C(NCc1cccnc1)C1=NOC2(CCN(C(=O)N3CCCC3)C2)C1.O=C(O)C(F)(F)F` (stereo not given), the “Percent Effect” value falls from -2.233% to -7.099%.

Compared with `O=C(Nc1ccccc1)C1=NOC2(CCCN(C(=O)N3CCCC3)C2)C1` (stereo not given), `CNC(=O)[C@@H](c1ccccc1F)N1CCC[C@H]1C(=O)NC1CCCC1.Cl` is lower in “Percent Effect” value: 131.1% for the first, 0.555% for the second.

Compared with `CCC(C)(CC(=O)OC)NCc1nc(C)no1` (stereo not given), `CC(C)(C)c1ccc2c(c1)CCN2C(=O)c1nc(=O)[nH][nH]1` is higher in “Percent Effect” value: -15.67% for the first, 2.994% for the second.

First: COC(=O)c1cc(C(=O)N2CCc3ccc(F)cc3C2C)ccn1 (stereo not given)
Second: CC1c2cc(F)ccc2CCN1C(=O)c1[nH]c(=O)[nH]c(=O)c1N (stereo not given)
The “Percent Effect” value of the first is lower: -4.117% for the first, 103.3% for the second.

First: CC1c2ccc(F)cc2CCN1C(=O)c1nc(=O)[nH][nH]1 (stereo not given)
Second: CC1c2ccc(F)cc2CCN1C(=O)c1[nH]c(=O)[nH]c(=O)c1N (stereo not given)
The “Percent Effect” value of the first is higher: 110% for the first, 98.7% for the second.

Compared with `CC(C)(C)c1ccc2c(c1)CCN2C(=O)c1[nH]c(=O)[nH]c(=O)c1N`, `CC(C)[C@H]1CN(S(C)(=O)=O)C[C@@H]1NC(=O)c1ccnc(N)c1` is lower in “Percent Effect” value: 1.564% for the first, -108.5% for the second.

Compared with `O=C1NCCCc2[nH]c(Cc3cccc(Cl)c3)nc21`, `O=C(Cc1cccc(Cl)c1)N[C@@H]1CCNC[C@H]1O` is higher in “Percent Effect” value: -5.245% for the first, 4.451% for the second.

Compared with `Cl.Cl.Clc1cccc(C[C@@H]2NCCC[C@@H]2Nc2cccc(Cl)c2)c1`, `Cl.Cl.Clc1cccc(C[C@@H]2NCCC[C@@H]2Nc2ccccc2)c1` is higher in “Percent Effect” value: 33.15% for the first, 167.6% for the second.

Going from `Clc1cccc(CNC2CCN(CCc3ccncc3)CC2)c1` to `N#CC1(C(=O)N2C[C@H]3CC[C@@H]2CN(Cc2ccncc2)C3)CCOCC1`, the “Percent Effect” value rises from -6.723% to -3.393%.

Compared with `O=C(O)C(F)(F)F.O=C(c1nc2c(o1)CN(CC1CC1)C2)N1CCCC1`, `CC(C)CCN1Cc2c(C(=O)N3CCCC3)nn(C)c2C1.O=C(O)C(F)(F)F` is higher in “Percent Effect” value: -4.032% for the first, 4.332% for the second.

Going from `O=C([C@H]1COC[C@H]2CN(CC3CCC3)C[C@H]21)N1CCOCC1` to `Cn1nc(C(=O)N2CCCC2)c2c1CN(CC1CCOCC1)C2`, the “Percent Effect” value rises from -17.46% to -10.68%.

Going from `Cn1nc(C(=O)N2CCOCC2)c2c1CN(CC1CC1)C2.O=C(O)C(F)(F)F.O=C(O)C(F)(F)F` to `O=C(O)c1cc(N2C[C@H](NC(=O)C3CCOCC3)[C@@H](C3CC3)C2)ccn1`, the “Percent Effect” value falls from 102.2% to -7.348%.

Going from `CC(=O)N[C@@H]1CN(Cc2nnc(-c3ccccc3)o2)C[C@H]1C(C)C` to `CC(C)[C@@H]1CN(Cc2ccccc2C#N)C[C@H]1NC(=O)N(C)C`, the “Percent Effect” value rises from 0.5134% to 4.058%.

First: O=C(N[C@H]1CN(c2ccncc2)C[C@@H]1C1CC1)C1CCOCC1
Second: CC(C)[C@H]1CN(c2ccncc2)C[C@@H]1NC(=O)C1(C#N)CCOCC1
The “Percent Effect” value of the first is lower: 31.8% for the first, 98.03% for the second.

Compared with `CS(=O)(=O)NCC(=O)N[C@H]1CN(c2cnccn2)C[C@@H]1C1CC1`, `CC(C)[C@H]1CN(c2cnccn2)C[C@@H]1NC(=O)C1(C#N)CCOCC1` is higher in “Percent Effect” value: 0.2443% for the first, 90.9% for the second.

For `Cc1cc(N2C[C@H](NC(=O)C3(C#N)CCOCC3)[C@@H](C(C)C)C2)ccn1`, the “Percent Effect” value was 95.25%.
